Assay results taken from PubChem BioAssay (EPA / NIEHS).
Active and inactive are the calls of the source. Rule for the calls: active = hit-call score of the fitted dose curve at least 0.9, where 1 is the maximum; inactive = score below 0.9.

Key:
[1] = target: Bile acid receptor (Homo sapiens) (UniProt Q96RI1); experiment: ATG_IR1_CIS: Attagene CIS-FACTORIAL HepG2 Assay for human Nuclear Receptor Subfamily 1 Group H Member 4 (NR1H4), IR1 submotif (AID 2282946); conditions: IR1 reporter transcription, actives raise or lower the signal
In short: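 Fluorescence of capillary-separated, HpaI-digested RT-PCR reporter products gave IR1-element mRNA induction in HepG2 cells 24 h after dosing. Endogenous transcription factors drove the cis-regulated reporters; activity was fitted bidirectionally against DMSO.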

[2] = ATG_GRE_CIS: Attagene CIS-FACTORIAL HepG2 Assay for human Glucocorticoid Response Elements (GRE) (AID 2282947); conditions: HepG2 GRE cis-reporter, Attagene multiplex mRNA; actives raise or lower the signal
In short: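 Fluorescence intensity of reporter-specific cDNA fragments, separated by capillary electrophoresis, provides the signal. Constructs carry cis-regulating promoters in transiently transfected HepG2 liver cells; 24 h incubation; fitting is bidirectional against DMSO.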

[3] = ATG_M_32_CIS: Attagene CIS-FACTORIAL HepG2 Assay for M32 Transcription Factor (Internal Marker) (AID 2282949); conditions: HepG2 Attagene cis-factorial M32 reporter, mRNA; actives raise or lower the signal;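 note: background control marker of the multiplexed CIS panel rather than a real target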
In short: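 HepG2 transfectants (cis-regulated reporter transcription units) dosed 24 h. Reporter mRNA by RT-PCR plus CE, analysed as gain or loss relative to DMSO.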

[4] = ATG_M_06_CIS: Attagene CIS-FACTORIAL HepG2 Assay for M06 Transcription Factor (Internal Marker) (AID 2282950); conditions: HepG2 Attagene CIS-FACTORIAL M06 internal marker reporter; actives raise or lower the signal
In short: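 HepG2 liver cells, 24 h exposure. Reporter transcripts from transfected cis-element constructs quantified by RT-PCR/capillary electrophoresis fluorescence. Bidirectional curve fit against DMSO.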

[5] = target: Hypoxia-inducible factor 1-alpha (Homo sapiens) (UniProt Q16665); experiment: ATG_HIF1a_CIS: Attagene CIS-FACTORIAL HepG2 Assay for human Hypoxia Inducible Factor 1 (HIF1A) (AID 2282951); conditions: HepG2 Attagene cis-factorial HIF1a reporter transcription; actives raise or lower the signal
In short: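 After 24 h chemical exposure of reporter-transfected HepG2 cells, reporter cDNA was PCR-amplified, labelled by 6-FAM primer extension (2 min 95 C, 20 s 68 C, 10 min 72 C), HpaI-cut (2 h, 37 C) and analysed by CE.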

[6] = target: Hepatocyte nuclear factor 6 (Homo sapiens) (UniProt Q9UBC0); experiment: ATG_HNF6_CIS: Attagene CIS-FACTORIAL HepG2 Assay for human Hepatocyte Nuclear Factor 6 (HNF6) (AID 2282952); conditions: HepG2 Attagene cis-factorial HNF6 reporter transcription; actives raise or lower the signal
In short: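 First, HepG2 cells were transfected with the multiplexed cis reporter library and dosed with chemical for 24 h. Next, RNA was reverse-transcribed, PCR-amplified and fluorescently labelled. Finally, HpaI-digested fragments were read by capillary electrophoresis.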

[7] = target: Heat shock factor protein 1 (Homo sapiens) (UniProt Q00613); experiment: ATG_HSE_CIS: Attagene CIS-FACTORIAL HepG2 Assay for human Heat Shock Transcription Factor 1 (HSE) (AID 2282953); conditions: HepG2 HSE cis-reporter, Attagene RNA transcription; actives raise or lower the signal
In short: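 Endogenous transcription factor activity captured via cis-promoter reporter units transfected into HepG2; treatment lasted 24 h. Fluorescence intensity of reporter fragments analysed with bidirectional curve fitting, DMSO baseline.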

[8] = ATG_MRE_CIS: Attagene CIS-FACTORIAL HepG2 Assay for human Metal Responsive Element (MRE) (AID 2282954); conditions: HepG2 MRE cis-reporter transcription, Attagene multiplex; actives raise or lower the signal
In short: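 Measured here is mRNA induction from an MRE cis-element reporter in HepG2 after 24 h, quantified by fluorescence of labelled RT-PCR products on capillary electrophoresis; gain- and loss-of-signal fits use DMSO as baseline.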

[9] = ATG_ISRE_CIS: Attagene CIS-FACTORIAL HepG2 Assay for human Interferon Regulatory Factor 1 (IRF1) binding to an Interferon-Stimulated Response Element (ISRE) (AID 2282948); conditions: HepG2 ISRE cis-reporter (Attagene), mRNA transcription readout; actives raise or lower the signal
In short: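 Endogenous transcription factor activity read as reporter transcript abundance via RT-PCR and capillary electrophoresis. HepG2 cells transiently transfected, 24 h chemical exposure. Gain or loss fitted against DMSO baseline.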

[10] = ATG_PBREM_CIS: Attagene CIS-FACTORIAL HepG2 Assay for human Phenobarbital-responsive Enhancer Module (PBREM) (AID 2282955); conditions: HepG2 PBREM cis-reporter, Attagene multiplexed transcription; actives raise or lower the signal
In short: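 Measures endogenous factor action on a phenobarbital-responsive enhancer module. HepG2 transiently carrying cis reporters, 24 h treatment, mRNA read-out by RT-PCR plus capillary electrophoresis.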

Sequence of Bile acid receptor (Homo sapiens) (Q96RI1 whole entry, looked up): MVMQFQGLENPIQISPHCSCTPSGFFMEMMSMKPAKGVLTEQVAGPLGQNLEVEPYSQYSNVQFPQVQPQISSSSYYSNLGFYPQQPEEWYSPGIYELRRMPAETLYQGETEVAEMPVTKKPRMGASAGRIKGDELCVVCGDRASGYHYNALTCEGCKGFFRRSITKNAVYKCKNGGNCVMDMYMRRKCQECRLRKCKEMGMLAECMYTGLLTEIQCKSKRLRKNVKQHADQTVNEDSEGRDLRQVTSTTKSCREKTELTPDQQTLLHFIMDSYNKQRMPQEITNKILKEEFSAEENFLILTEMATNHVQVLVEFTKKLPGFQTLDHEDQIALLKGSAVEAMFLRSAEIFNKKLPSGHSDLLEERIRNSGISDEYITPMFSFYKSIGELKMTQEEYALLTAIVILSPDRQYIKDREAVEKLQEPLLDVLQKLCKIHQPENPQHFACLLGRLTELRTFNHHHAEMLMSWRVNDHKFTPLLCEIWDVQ
Sequence of Heat shock factor protein 1 (Homo sapiens) (Q00613 whole entry, looked up, the tested form may be a part): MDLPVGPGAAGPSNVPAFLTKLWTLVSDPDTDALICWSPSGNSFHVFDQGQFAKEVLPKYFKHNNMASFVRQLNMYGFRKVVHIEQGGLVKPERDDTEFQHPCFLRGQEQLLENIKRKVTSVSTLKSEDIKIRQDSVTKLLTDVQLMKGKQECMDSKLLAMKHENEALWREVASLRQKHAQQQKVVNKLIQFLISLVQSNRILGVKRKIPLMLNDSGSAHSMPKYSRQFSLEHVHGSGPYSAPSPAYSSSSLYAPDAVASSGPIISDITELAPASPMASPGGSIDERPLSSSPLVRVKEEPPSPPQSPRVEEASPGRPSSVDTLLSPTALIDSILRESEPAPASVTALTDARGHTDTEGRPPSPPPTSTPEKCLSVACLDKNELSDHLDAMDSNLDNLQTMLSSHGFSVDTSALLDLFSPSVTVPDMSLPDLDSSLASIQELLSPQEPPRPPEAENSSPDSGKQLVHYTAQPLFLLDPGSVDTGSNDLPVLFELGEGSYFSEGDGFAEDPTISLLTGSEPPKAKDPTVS
Sequence of Hepatocyte nuclear factor 6 (Homo sapiens) (Q9UBC0 whole entry, looked up, the tested form may be a part): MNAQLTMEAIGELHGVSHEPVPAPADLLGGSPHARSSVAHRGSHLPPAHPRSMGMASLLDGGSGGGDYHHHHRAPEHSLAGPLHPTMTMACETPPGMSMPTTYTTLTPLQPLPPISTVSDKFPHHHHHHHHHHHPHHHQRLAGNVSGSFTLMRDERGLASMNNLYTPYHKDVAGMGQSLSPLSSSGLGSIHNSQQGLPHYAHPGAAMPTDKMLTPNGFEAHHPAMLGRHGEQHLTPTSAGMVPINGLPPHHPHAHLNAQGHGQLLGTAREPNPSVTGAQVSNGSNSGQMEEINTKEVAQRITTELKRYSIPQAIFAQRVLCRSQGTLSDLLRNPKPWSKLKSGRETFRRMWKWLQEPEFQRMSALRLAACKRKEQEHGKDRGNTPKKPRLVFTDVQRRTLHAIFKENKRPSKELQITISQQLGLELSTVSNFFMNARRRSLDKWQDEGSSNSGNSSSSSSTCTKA
Sequence of Hypoxia-inducible factor 1-alpha (Homo sapiens) (Q16665 whole entry, looked up): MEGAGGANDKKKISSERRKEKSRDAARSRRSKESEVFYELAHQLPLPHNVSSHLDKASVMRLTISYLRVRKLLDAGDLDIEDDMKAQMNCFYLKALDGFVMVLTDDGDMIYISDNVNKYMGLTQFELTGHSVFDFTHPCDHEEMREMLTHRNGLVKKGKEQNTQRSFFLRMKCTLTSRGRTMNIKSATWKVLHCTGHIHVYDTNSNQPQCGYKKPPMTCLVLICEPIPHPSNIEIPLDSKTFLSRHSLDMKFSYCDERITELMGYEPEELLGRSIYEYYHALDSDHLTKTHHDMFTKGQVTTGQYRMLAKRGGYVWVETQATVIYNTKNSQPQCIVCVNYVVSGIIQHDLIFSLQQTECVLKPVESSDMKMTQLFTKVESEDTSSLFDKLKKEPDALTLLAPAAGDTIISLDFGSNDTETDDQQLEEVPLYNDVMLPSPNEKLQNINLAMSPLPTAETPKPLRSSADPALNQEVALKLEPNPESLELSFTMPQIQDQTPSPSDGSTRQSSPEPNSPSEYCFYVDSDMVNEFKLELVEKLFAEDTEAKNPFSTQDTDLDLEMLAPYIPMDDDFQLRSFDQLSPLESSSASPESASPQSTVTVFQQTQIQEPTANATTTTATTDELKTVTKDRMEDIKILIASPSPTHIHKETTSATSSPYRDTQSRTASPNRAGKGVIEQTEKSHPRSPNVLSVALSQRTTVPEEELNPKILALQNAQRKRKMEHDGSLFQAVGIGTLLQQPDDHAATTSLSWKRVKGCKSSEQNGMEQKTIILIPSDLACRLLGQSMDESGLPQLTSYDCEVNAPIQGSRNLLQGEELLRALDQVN

## CC=Cc1ccc(OC)c(OC)c1
[1]
  outcome: inactive
[2]
  outcome: inactive
[3]
  outcome: inactive
[4]
  outcome: inactive
[5]
  outcome: inactive
[6]
  outcome: inactive
[7]
  outcome: inactive
[8]
  outcome: inactive

## COCCc1ccc(OCC(O)CNC(C)C)cc1 (stereo unspecified)
[1]
  outcome: inactive
[2]
  outcome: inactive
[9]
  outcome: inactive
[3]
  outcome: inactive
[4]
  outcome: inactive
[6]
  outcome: inactive
[8]
  outcome: inactive

## O=C(O)CNc1ccccc1
[1]
  outcome: inactive
[2]
  outcome: inactive
[9]
  outcome: inactive
[3]
  AC50: 165 µM (active)
[5]
  outcome: inactive
[6]
  outcome: inactive
[7]
  outcome: inactive
[8]
  outcome: inactive
[10]
  outcome: inactive

## C=C1C[C@]23C[C@@]1(O)CC[C@H]2[C@@]12C=C[C@H](O)[C@@](C)(C(=O)O1)[C@H]2[C@@H]3C(=O)O
[1]
  outcome: inactive
[2]
  outcome: inactive
[9]
  outcome: inactive
[3]
  outcome: inactive
[5]
  outcome: inactive
[6]
  outcome: inactive
[8]
  outcome: inactive

## CCCOCCO
[1]
  outcome: inactive
[2]
  outcome: inactive
[9]
  outcome: inactive
[4]
  outcome: inactive
[5]
  outcome: inactive
[6]
  outcome: inactive
[7]
  outcome: inactive
[8]
  outcome: inactive
[10]
  outcome: inactive

## CC(C)c1ccccc1O
[1]
  outcome: inactive
[2]
  outcome: inactive
[3]
  outcome: inactive
[4]
  outcome: inactive
[5]
  outcome: inactive
[6]
  outcome: inactive
[7]
  outcome: inactive

## CC(=O)CC(=O)Nc1ccc(C)cc1C
[1]
  outcome: inactive
[2]
  outcome: inactive
[9]
  outcome: inactive
[4]
  outcome: inactive
[5]
  outcome: inactive
[6]
  outcome: inactive
[8]
  outcome: inactive

## CCCCCCCCCCCCCCCC(=O)OC/C=C(C)/C=C/C=C(C)/C=C/C1=C(C)CCCC1(C)C
[1]
  outcome: inactive
[2]
  outcome: inactive
[9]
  outcome: inactive
[4]
  outcome: inactive
[5]
  outcome: inactive
[6]
  outcome: inactive
[7]
  outcome: inactive
[8]
  outcome: inactive

## Cc1ccc(C)o1
[1]
  outcome: inactive
[2]
  outcome: inactive
[9]
  outcome: inactive
[3]
  outcome: inactive
[5]
  outcome: inactive
[6]
  outcome: inactive
[7]
  outcome: inactive
[10]
  outcome: inactive

## CCCCC(CC)C(=O)OC(C)C (stereo unspecified)
[1]
  outcome: inactive
[2]
  outcome: inactive
[3]
  outcome: inactive
[4]
  outcome: inactive
[5]
  outcome: inactive
[6]
  outcome: inactive
[7]
  outcome: inactive
[8]
  outcome: inactive

## O=C(Nc1ccc2c(c1)Cc1ccccc1-2)C(F)(F)F
[1]
  outcome: inactive
[2]
  outcome: inactive
[9]
  outcome: inactive
[3]
  outcome: inactive
[5]
  AC50: 22.6 µM (active)
[6]
  outcome: inactive
[7]
  outcome: inactive
[8]
  outcome: inactive
[10]
  outcome: inactive

## Cc1cc(C)nc(NS(=O)(=O)c2ccc(N)cc2)n1
[1]
  outcome: inactive
[2]
  outcome: inactive
[9]
  outcome: inactive
[3]
  outcome: inactive
[5]
  outcome: inactive
[6]
  outcome: inactive
[7]
  outcome: inactive
[10]
  outcome: inactive

## CC(C)(C)C1=CC(=O)C(C(C)(C)C)=CC1=O
[1]
  outcome: inactive
[2]
  AC50: 50 µM (active)
[3]
  outcome: inactive
[4]
  outcome: inactive
[5]
  AC50: 33.3 µM (active)
[6]
  AC50: 78.1 µM (active)
[7]
  AC50: 97.3 µM (active)
[8]
  AC50: 50 µM (active)
[10]
  outcome: inactive

## CCOC(=O)CC(C)O (stereo unspecified)
[1]
  outcome: inactive
[2]
  outcome: inactive
[9]
  outcome: inactive
[3]
  outcome: inactive
[5]
  outcome: inactive
[6]
  outcome: inactive
[7]
  outcome: inactive
[8]
  outcome: inactive
[10]
  outcome: inactive

## CN(C)C(=S)SC(=S)N(C)C
[1]
  outcome: inactive
[2]
  outcome: inactive
[9]
  outcome: inactive
[3]
  outcome: inactive
[5]
  outcome: inactive
[6]
  outcome: inactive
[7]
  outcome: inactive
[8]
  AC50: 100 µM (active)
[10]
  outcome: inactive

## CCCCCc1ccco1
[1]
  AC50: 105 µM (active)
[2]
  outcome: inactive
[9]
  outcome: inactive
[3]
  outcome: inactive
[5]
  outcome: inactive
[6]
  outcome: inactive
[7]
  AC50: 115 µM (active)
[8]
  outcome: inactive
[10]
  outcome: inactive

## Cc1c(C2(c3cc(Br)c(O)c(Br)c3C)OS(=O)(=O)c3ccccc32)cc(Br)c(O)c1Br
[1]
  outcome: inactive
[2]
  outcome: inactive
[9]
  outcome: inactive
[5]
  outcome: inactive
[6]
  outcome: inactive
[7]
  outcome: inactive
[8]
  outcome: inactive
[10]
  outcome: inactive

## CCCN(CCC)S(=O)(=O)c1ccc(C(=O)O)cc1
[1]
  outcome: inactive
[2]
  outcome: inactive
[9]
  outcome: inactive
[3]
  outcome: inactive
[4]
  outcome: inactive
[6]
  outcome: inactive
[7]
  outcome: inactive
[8]
  outcome: inactive

## C=Cc1ccncc1
[1]
  outcome: inactive
[2]
  outcome: inactive
[9]
  AC50: 55.9 µM (active)
[3]
  outcome: inactive
[5]
  outcome: inactive
[6]
  AC50: 33.9 µM (active)
[7]
  AC50: 75.8 µM (active)
[8]
  AC50: 28.2 µM (active)
[10]
  outcome: inactive

## CCCCCCCC(=O)OCCCCCC
[1]
  outcome: inactive
[2]
  outcome: inactive
[9]
  outcome: inactive
[3]
  outcome: inactive
[4]
  outcome: inactive
[5]
  outcome: inactive
[6]
  outcome: inactive
[7]
  outcome: inactive
[10]
  outcome: inactive

## CC=CC=CCOC(=O)C(C)C
[1]
  outcome: inactive
[2]
  outcome: inactive
[9]
  AC50: 100 µM (active)
[3]
  outcome: inactive
[5]
  outcome: inactive
[6]
  outcome: inactive
[7]
  outcome: inactive
[8]
  outcome: inactive
[10]
  outcome: inactive

## CCCCC1CCC(O)CC1 (stereo unspecified)
[1]
  outcome: inactive
[2]
  outcome: inactive
[9]
  outcome: inactive
[4]
  outcome: inactive
[5]
  outcome: inactive
[6]
  outcome: inactive
[7]
  outcome: inactive
[8]
  outcome: inactive
[10]
  outcome: inactive

## CCOC(=O)c1ccc(N)cc1
[1]
  outcome: inactive
[2]
  outcome: inactive
[9]
  outcome: inactive
[3]
  outcome: inactive
[4]
  outcome: inactive
[6]
  outcome: inactive
[7]
  AC50: 25.7 µM (active)
[8]
  outcome: inactive
[10]
  outcome: inactive

## Clc1ccc(C(c2ccccc2Cl)C(Cl)Cl)cc1 (stereo unspecified)
[1]
  AC50: 43.8 µM (active)
[2]
  outcome: inactive
[9]
  AC50: 60.9 µM (active)
[3]
  outcome: inactive
[4]
  outcome: inactive
[6]
  outcome: inactive
[7]
  outcome: inactive
[8]
  AC50: 171 µM (active)
[10]
  outcome: inactive

## Cc1cc(=O)oc2cc(N(C)C)ccc12
[1]
  outcome: inactive
[2]
  outcome: inactive
[9]
  outcome: inactive
[4]
  outcome: inactive
[5]
  outcome: inactive
[6]
  outcome: inactive
[7]
  outcome: inactive
[8]
  outcome: inactive
[10]
  AC50: 100 µM (active)

## Clc1cc(Cl)c(-c2c(Cl)c(Cl)cc(Cl)c2Cl)cc1Cl
[1]
  outcome: inactive
[2]
  outcome: inactive
[3]
  outcome: inactive
[4]
  outcome: inactive
[5]
  outcome: inactive
[6]
  outcome: inactive
[7]
  outcome: inactive
[8]
  AC50: 29.1 µM (active)

## O=C(O)COCC(=O)O
[1]
  outcome: inactive
[2]
  outcome: inactive
[9]
  outcome: inactive
[3]
  outcome: inactive
[4]
  outcome: inactive
[5]
  outcome: inactive
[6]
  outcome: inactive
[7]
  outcome: inactive
[10]
  outcome: inactive

## C=C1CC[C@H](O)C/C1=C/C=C1\CCC[C@]2(C)[C@@H]([C@H](C)/C=C/[C@H](C)C(C)C)CC[C@@H]12
[1]
  outcome: inactive
[2]
  outcome: inactive
[9]
  outcome: inactive
[4]
  outcome: inactive
[6]
  outcome: inactive
[7]
  outcome: inactive
[10]
  outcome: inactive

## CC1CC(O)CC(C)(C)C1 (stereo unspecified)
[1]
  outcome: inactive
[2]
  outcome: inactive
[9]
  outcome: inactive
[4]
  outcome: inactive
[5]
  outcome: inactive
[6]
  outcome: inactive
[8]
  outcome: inactive
